{
  "source": "PubChem BioAssay",
  "note": "Entries with a potency or affinity are not part of this list. Calls of active or inactive are those of the source.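 How the source made its calls: active means a fitted half-maximal concentration no higher than twice the top valid tested dose, with signal falling as cells die; inconclusive means flat curve between -70% and -30%, or poor fit; inactive means the rest, including signal rising instead of falling.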",
  "data": [
    {"assay": "viability loss in HeLa cells – cell-based, ATP luminescence, cherry-pick samples, cytotoxicity control, dose response (AID 687004);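 further: 0% = neutral control median and -100% = staurosporine 10 µM control median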", "conditions": "ATP luminescence (CellTiter-Glo), 48 h; series mostly up to 26 µM; activity change, negative = cytotoxicity: at the top concentration", "values": [
      {"compound": "O=C(Nc1ccc(F)cc1)N1C[C@@H]2[C@H](c3ccccc31)[C@H](CO)N2Cc1cocn1", "activity change, negative = cytotoxicity": "6.04% (inactive)"},
      {"compound": "C[C@@H]1CN([C@H](C)CO)C(=O)c2cc(NS(=O)(=O)c3ccc(Cl)cc3)ccc2O[C@H]1CN(C)S(=O)(=O)c1ccc(F)cc1", "activity change, negative = cytotoxicity": "9.31% (inactive)"},
      {"compound": "COc1ccccc1-c1cnc2c(c1)C(=O)N([C@H](C)CO)C[C@@H](C)[C@H](CN(C)Cc1cncnc1)O2", "activity change, negative = cytotoxicity": "1.03% (inactive)"},
      {"compound": "CNC[C@H]1Oc2c(NS(=O)(=O)c3cccs3)cccc2C(=O)N([C@H](C)CO)C[C@@H]1C", "activity change, negative = cytotoxicity": "1.49% (inactive)"},
      {"compound": "Cc1noc(C)c1S(=O)(=O)N(C)C[C@@H]1Oc2c(NC(=O)c3cnccn3)cccc2C(=O)N([C@@H](C)CO)C[C@@H]1C", "activity change, negative = cytotoxicity": "7.41% (inactive)"},
      {"compound": "CN1C(=O)c2cc(NS(C)(=O)=O)ccc2OC[C@@H]2O[C@@H](CC(=O)O)CC[C@@H]21", "activity change, negative = cytotoxicity": "-2.86% [at 23.5 µM] (inactive)"},
      {"compound": "CNC(=O)C[C@H]1CC[C@H]2[C@H](COc3ccc(NC(=O)c4cc(C)on4)cc3C(=O)N2C)O1", "activity change, negative = cytotoxicity": "1.2% [at 23.5 µM] (inactive)"},
      {"compound": "C[C@@H]1CCCCO[C@@H](CN(C)S(=O)(=O)c2ccc(F)cc2)[C@@H](C)CN([C@@H](C)CO)C(=O)c2cc(NS(=O)(=O)c3ccc(F)cc3)ccc2O1", "activity change, negative = cytotoxicity": "5.14% (inactive)"},
      {"compound": "COc1cccc(C2CC(c3cccs3)=NN2C(=O)c2ccco2)c1O", "note": "(configuration not stated)", "activity change, negative = cytotoxicity": "-1.44% (inactive)"},
      {"compound": "COCCNC(=O)C[C@@H]1CC[C@@H]2[C@H](COC[C@@H](O)CN2S(=O)(=O)c2ccccc2C)O1", "activity change, negative = cytotoxicity": "14.2% (inactive)"},
      {"compound": "O=C(C[C@H]1C[C@@H]2c3cc(NC(=O)CC4CC4)ccc3O[C@@H]2[C@@H](CO)O1)NCc1cccc(F)c1", "activity change, negative = cytotoxicity": "1.37% (inactive)"},
      {"compound": "O=C(C[C@@H]1C[C@@H]2c3cc(NC(=O)Nc4ccc(F)cc4)ccc3O[C@@H]2[C@@H](CO)O1)NCC1CC1", "activity change, negative = cytotoxicity": "-1.09% [at 23.5 µM] (inactive)"}
    ]}
  ]
}
